This passage reports displacement results from PubChem BioAssay AID1240 (Sanford-Burnham Center for Chemical Genomics, 2008).

Structures are written as SMILES. The whole screen tested about 50,000 compounds, of which about 800 (1.6%) showed an effect of 50% or more. Many of the other results were omitted from the sample, so strong results are more common in it than they were.

Bcl-2-like protein 10 (Homo sapiens), sequence (Q9HD36 whole entry, looked up): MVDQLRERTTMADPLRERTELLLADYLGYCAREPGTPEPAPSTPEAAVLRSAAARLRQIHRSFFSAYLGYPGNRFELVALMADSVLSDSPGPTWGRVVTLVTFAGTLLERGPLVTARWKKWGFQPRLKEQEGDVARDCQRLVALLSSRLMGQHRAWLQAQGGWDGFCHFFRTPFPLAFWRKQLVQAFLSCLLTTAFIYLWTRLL

The assay concerns the target Bcl-2-like protein 10 (Homo sapiens) (UniProt Q9HD36). The experiment in a line: TR3 peptide-Bcl-B binding displacers, biochemical primary FP assay, phenotype converters (AID 1240).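 Note: 0% = Bcl-B with tracer peptide and DMSO and 100% = tracer peptide lacking Bcl-B.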 Particulars: GST-Bcl-B / FITC-TR3 peptide fluorescence polarization; stronger effect = higher value; compound at 3.75 mg/L. For orientation: In fluorescence polarisation assays a small probe gives low polarisation when free and higher when bound to something large.
For `CN(C)c1ccc(/C=N/NC(=O)CNC(=O)c2ccc(F)cc2)cc1`, the displacement was determined as 2.3%.

For the compound `NS(=O)(=O)c1cccc(NC(=O)c2cc(I)ccc2Cl)c1`, the displacement came to -1.9%.

In the case of `COc1ccccc1CNC(=O)c1cccc(Cl)c1`, the displacement stood at -6.1%.

For `CC(=O)Nc1nonc1-c1nc2ccccc2n1Cc1ccc([N+](=O)[O-])cc1`, the displacement amounted to 8.1%.

As for `COc1cc2nc(-c3ccc([N+](=O)[O-])c(C)c3)oc(=O)c2cc1OC`, the displacement was -11.4%.

As to `COc1ccc(NC(=O)CSCCc2ccccn2)c([N+](=O)[O-])c1`, the displacement is 10.5%.

For the compound `CN(C)c1ccc(/C=C2\SC(=Nc3ccc(O)cc3)NC2=O)cc1`, the displacement amounted to 50.9%.

Consider `CCOc1ccc(C(=O)Nc2ccc3c4c(cccc24)CC3)cc1[N+](=O)[O-]`, for which the displacement was 14.7%.

For `CCOc1ccccc1NC(=S)NCc1ccccc1`, the displacement was 3.9%.

With `Cc1ccc(-c2ccc(C(=O)Nc3ccc(N4CCOCC4)cc3)o2)cc1Cl`, the displacement is 10.8%.

Take `O=C1c2ccccc2C(=O)C12OC(c1ccc(Br)cc1)C1(C(=O)c3ccccc3C1=O)C2c1ccc(F)cc1` (stereo not drawn): the displacement is 2.6%.

With `O=C(Nc1ccc2nn(-c3ccc(F)cc3)nc2c1)c1ccc(-c2ccc([N+](=O)[O-])cc2)o1`, the displacement is 8.2%.

Regarding `O=[N+]([O-])c1ccccc1-c1ccc(/C=C/c2ccc3ccccc3n2)o1`, the displacement is 97.9%.

`N#C/C(=C\c1c[nH]c2ccccc12)C(=O)Nc1ccc(F)cc1`: the displacement was 15.3%.

As for `O=C1NC(=O)c2ccc3c4c(ccc1c24)CC3`, the displacement worked out at 55.5%.

As to `Cc1ccnc(NC(=O)COc2ccc(Cl)c(C)c2)c1`, the displacement was found to be 1.5%.

For `CN1C(=O)NC(=O)/C(=C/c2ccc(-c3ccc(Cl)cc3Cl)o2)C1=O`, the displacement came to 72.6%.

As for `COc1cc(NC(=O)c2ccc(-c3ccc(Br)cc3)o2)ccc1NC(=O)c1ccco1`, the displacement worked out at 158%.

With `COc1ccc(C(=O)Nc2sc(Cc3ccccc3)c(C)c2C(N)=O)cc1`, the displacement was -16.5%.

For `O=C(Nc1ccccc1)c1ccccc1N=Cc1ccc(Cl)c([N+](=O)[O-])c1`, the displacement worked out at 6.6%.

Regarding `O=C(/C=C/Nc1ccccc1F)c1ccc(Br)cc1`, the displacement turned out to be 85.6%.

As to `COc1ccc(/C=C2\C=C(c3ccc(Cl)cc3)OC2=O)cc1C`, the displacement was 0.9%.

As to `COc1ccc(CN2CCN(C(=O)c3ccc(F)cc3)CC2)cc1Br`, the displacement was 8.4%.

Regarding `COC(=O)C1=CN(Cc2ccc(OC)cc2)C=C(C(=O)OC)C1c1cccs1`, the displacement was 2.9%.

Take `O=C(N/N=C/c1cccnc1)/C(=C\c1cccs1)NC(=O)c1ccccc1`: the displacement came out at -9.3%.

`N/C(=N\c1nc2ccccc2o1)NC(=O)c1ccc(F)cc1`: the displacement was 1.4%.

With `COc1ccc(C2Nc3ccccc3C(=O)N2Cc2ccco2)cc1COc1c(C)cccc1C` (stereo not drawn), the displacement was found to be -10.4%.

For `Cc1cc(Cl)ccc1OCC(=O)Nc1sc(C)c(C)c1C(N)=O`, the displacement amounted to 79.1%.

On to `O=C(Nc1cccc(C(F)(F)F)c1)c1nn2c(c1Br)NC(c1cccs1)CC2C(F)(F)F` (stereo not drawn), for which the displacement was found to be 4.5%.

`O=C1S/C(=C\c2ccc(-c3ccccc3[N+](=O)[O-])o2)C(=O)N1c1ccccc1`: the displacement is 47.7%.

Turning to `Cc1ccc(Nc2ccc([N+](=O)[O-])c3nonc23)cc1`, the displacement is -2.1%.

`O=C(Nc1ccc(Cl)c(Cl)c1)c1cc([N+](=O)[O-])ccc1N1CCCCC1`: the displacement was 14%.

As for `COc1cccc(C2C(C(=O)Nc3ccccc3)=C(C)N=c3s/c(=C\c4sccc4C)c(=O)n32)c1` (stereo not drawn), the displacement was 46.7%.

Regarding `COc1ccc(NC(=O)c2ccc(N(Cc3ccc(Cl)cc3)S(C)(=O)=O)cc2)c(OC)c1`, the displacement was 26.7%.

`O=C(Nc1ccccc1C(=O)N=Nc1c(O)[nH]c2ccc([N+](=O)[O-])cc12)c1ccccc1`: the displacement is -1.3%.

On to `CC(C)C1=NN2C(=N)/C(=C/c3ccc(-c4ccc(F)c(Cl)c4)o3)C(=O)N=C2S1`, for which the displacement was 146%.

In the case of `CC(C)OC(=O)c1c(-c2ccc(F)cc2)csc1N`, the displacement was 1.3%.

In the case of `COC(=O)c1cc(C(=O)Nc2ncccc2C)cc([N+](=O)[O-])c1`, the displacement was 55.2%.

Consider `CC(C)CNC(=O)C(=O)Nc1ccc(Oc2ccccc2)cc1`, for which the displacement worked out at 5.2%.

Consider `CC(=O)/C=C/c1ccc(-c2cccc([N+](=O)[O-])c2)o1`, for which the displacement is -5.2%.

On to `O=C1CS/C(=N/N=C/c2ccc(-c3ccc([N+](=O)[O-])cc3)o2)N1`, for which the displacement is 41.1%.

As to `COc1ccc(C2CC(=O)C3=C(C2)Nc2ccccc2NC3c2cccc(OC)c2OC)cc1OC` (stereo not drawn), the displacement turned out to be -3.7%.

In the case of `Cc1ccc(-n2cc(C=C3C(=O)NC(=O)NC3=O)cn2)cc1C`, the displacement was 110%.

On to `O=C(/C=C/c1ccco1)Nc1ccc(-c2nc3ncccc3o2)cc1`, for which the displacement was -8.2%.

Take `COc1ccc(C(=O)Nc2ccc(Br)cn2)cc1OC`: the displacement was 5.1%.

Consider `O=C(O)CSc1nnc(-c2ccco2)n1-c1ccccc1`, for which the displacement was determined as 0.4%.

As for `O=C(Cn1cc(/C=C2\SC(=O)NC2=O)c2ccccc21)Nc1ccccc1`, the displacement was -4.9%.

Take `O=C(CN1C(=O)c2ccccc2C1=O)Nc1nc(-c2ccccc2)cs1`: the displacement was -6.7%.

As for `COC(=O)COc1ccc2c(=O)c(Oc3ccc(C(C)(C)C)cc3)coc2c1`, the displacement was 8%.

With `CCOc1ccc2nc(NC(=O)C(c3ccccc3)c3ccccc3)sc2c1`, the displacement turned out to be 66.7%.

Turning to `CC(C)(C)c1ccc(/C=C2\NC(=S)NC2=O)cc1`, the displacement is -20.2%.

Consider `CCCCOc1ccccc1NC(=O)C(c1ccccc1)c1ccccc1`, for which the displacement is -16.9%.

Consider `Cc1nc(C)c(/C(O)=C/c2nc3ccc([N+](=O)[O-])cc3oc2=O)s1`, for which the displacement is -12%.

On to `O=C(NCCN1CCOCC1)c1sc2ccccc2c1Cl`, for which the displacement came out at -3.6%.

As to `Cc1cc(NS(=O)(=O)c2ccc(N/C=C/C(=O)c3cccs3)cc2)nc(C)n1`, the displacement was 2.1%.

For `COc1ccc(C2C(C(C)=O)=C(Nc3ccccc3)CC(C)(O)C2C(C)=O)cc1` (stereo not drawn), the displacement was 1.4%.

As for `Cc1cc(/C=C2\SC(=O)NC2=O)c(C)n1C1CCCCC1`, the displacement is 8.2%.

Take `COc1ccccc1/C=C/C(=O)c1ccc(F)cc1`: the displacement came out at -0.2%.

With `CC(C)=N/N=C1/NC(=O)C(CC(=O)Nc2ccc(C)cc2C)S1` (stereo not drawn), the displacement was -0.5%.

Regarding `Cc1ccc(C)c(S(=O)(=O)Nc2ccc(Cl)cc2)c1`, the displacement was 9%.

In the case of `O=C(CSc1nc2sc3c(c2c(=O)[nH]1)CCCC3)NCc1ccccc1`, the displacement was -18.5%.

`Cc1cccc(-c2noc(-c3ccc(Br)cc3)n2)c1`: the displacement was -1.7%.

Consider `CSc1ccccc1NC(=O)c1ccc([N+](=O)[O-])cc1`, for which the displacement worked out at 10.7%.
